20 compounds from ChEMBL document CHEMBL3988442, “University of Dundee, Small-Polar-MMV Screening Library” (2021) can be followed below.

For the assay, the target named is AMP-activated protein kinase, AMPK (Homo sapiens) (UniProt P54646+O43741+P54619+Q9UGJ0+Q9Y478+Q13131+Q9UGI9). Kind of assay: AMP-dependent Kinase enzyme assay. An in vitro enzyme assay that detects ADP turnover that is directly proportional to AMPK activity. This uses naive AMPK that is activated during the assay with MK-8722. It counts as functional. Set-up: scale not given: direction of the effect not stated beside the values. The settings on record: 30 µM.
For the compound `O=C(NCCC1CN(C2CCCC2)CCO1)c1c[nH]c(=O)[nH]c1=O` (stereo not given), the Percent Effect was determined as 5.79%.

With `CC(=O)c1cnc(NCCN2CCCC(c3ccccc3)C2)nc1C` (stereo not given), the Percent Effect is -7.52%.

In the case of `CC1CN(c2ncnc3c2cnn3C)CCN1c1nccs1` (stereo not given), the Percent Effect came out at 11.2%.

`NC(=O)NC(CC(=O)N1CCc2sccc2C1)c1cccc(Br)c1` (stereo not given): the Percent Effect amounted to 13.9%.

On to `CCOc1cccc(C(C(=O)O)N(C)Cc2cc(C)no2)c1` (stereo not given), for which the Percent Effect was 7.67%.

For the compound `CC(c1nc(C2CC2)no1)N1CCc2c(ncn2C)C1` (stereo not given), the Percent Effect was 12%.

With `Cc1nc(CNC(=O)c2cc(COc3ccccc3F)[nH]n2)n[nH]1`, the Percent Effect stood at 5.27%.

Regarding `Cc1n[nH]c(C)c1CCN(C)C(=O)c1ccc(CCC(C)(C)O)cc1`, the Percent Effect amounted to 2.23%.

Consider `O=C(COc1cccc(Cl)c1)N1CCOCC(O)(CN2CCCC2)C1` (stereo not given), for which the Percent Effect came to 6.36%.

As for `CCc1nnc(NC(=O)c2c3c(nn2C2CCS(=O)(=O)C2)CCC3)s1` (stereo not given), the Percent Effect is -8.02%.

For the compound `CCCc1n[nH]c(=O)n1Cc1ccc(OC)cc1`, the Percent Effect came out at 3.68%.

As to `O=C1CN(C(=O)CC2c3ccccc3CCc3ccccc32)CCN1`, the Percent Effect is 30.9%.

As to `Cn1cc(NC(=O)Cc2ccccc2Br)cc1C(N)=O`, the Percent Effect came to 3.12%.

As to `Cc1cncc(C2CCN(Cc3cnc(C)nc3)CC2)n1`, the Percent Effect was 9.99%.

Consider `Cc1cc(C)c2c(NCc3nncn3C3CCCCC3)ncnc2n1`, for which the Percent Effect is -0.11%.

`Cn1cc(CCCN2CCCC(c3cc(C(F)(F)F)[nH]n3)C2)cn1` (stereo not given): the Percent Effect is -0.434%.

With `Cc1c(NC(=O)c2ncn[nH]2)cccc1C(=O)NC(C)(C)C`, the Percent Effect was 5.84%.

Turning to `O=C(C1CC1)N1CCCC(C2=Nc3ccccc3S(=O)(=O)N2)C1` (stereo not given), the Percent Effect came to 24.4%.

Take `Cc1cc(=O)n2nc(Oc3cc(Cl)cc(Cl)c3)sc2n1`: the Percent Effect was -4.19%.

Consider `CN(CCCc1cnn(C)c1)Cc1cc2n(n1)CCNC2`, for which the Percent Effect is -4.86%.
